In ChEMBL document CHEMBL3433997, “St. Jude Leishmania screening dataset” (2016):

Experiments:
Type in all cases: functional
[1] = molecular target: Solute carrier family 2, facilitated glucose transporter member 1 (Homo sapiens) (UniProt P11166); assay: ST_JUDE_LEISH: Cytotoxicity at 2uM final concentration against transgenic Leishmania Mexicana promastigotes LmGLUT1 that are glucose transport deficient and complemented with the human glucose transporter GLUT1. Activity is measured by DNA content using SYBR green in vitro
[2] = molecular target: Hexose transporter 1 (Plasmodium falciparum) (UniProt O97467); assay: ST_JUDE_LEISH: Cytotoxicity at 2uM final concentration against transgenic Leishmania Mexicana promastigotes LmPfHT that are glucose transport deficient and complemented with the Plasmodium falciparum hexose transporter. Activity is measured by DNA content using SYBR green in vitro
[3] = molecular target: Glucose transporter (Leishmania mexicana) (UniProt O61059); assay: ST_JUDE_LEISH: Cytotoxicity at 2uM final concentration against transgenic Leishmania Mexicana promastigotes LmGT2 that are glucose transport deficient and complemented with the L. Mexicana glucose transporter 2. Activity is measured by DNA content using SYBR green in vitro

Sequence of Solute carrier family 2, facilitated glucose transporter member 1 (Homo sapiens) (P11166 whole entry): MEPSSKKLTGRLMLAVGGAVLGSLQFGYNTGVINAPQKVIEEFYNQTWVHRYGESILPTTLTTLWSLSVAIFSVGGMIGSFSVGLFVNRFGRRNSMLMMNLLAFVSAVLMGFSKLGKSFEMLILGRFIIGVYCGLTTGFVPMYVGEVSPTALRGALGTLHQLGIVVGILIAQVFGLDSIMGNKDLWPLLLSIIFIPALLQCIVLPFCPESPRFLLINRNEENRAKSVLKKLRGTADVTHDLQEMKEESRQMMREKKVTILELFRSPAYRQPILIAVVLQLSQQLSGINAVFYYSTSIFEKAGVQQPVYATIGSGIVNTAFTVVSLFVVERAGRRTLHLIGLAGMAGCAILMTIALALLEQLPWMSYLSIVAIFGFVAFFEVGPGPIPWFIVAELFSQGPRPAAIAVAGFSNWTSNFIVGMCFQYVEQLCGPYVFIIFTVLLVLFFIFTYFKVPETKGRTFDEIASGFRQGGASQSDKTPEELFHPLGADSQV

SMILES	inhibition [1] [%]	inhibition [2] [%]	inhibition [3] [%]
CCn1c2ccccc2c2cc(C=NN=c3cc(C)[nH]c4ccccc34)ccc21	4.76	6	0.19
CC(=NNC(S)=NC(c1ccccc1)c1ccccc1)c1ccccn1	61	58.8	32
CCOC(=O)N1CCN(C(=O)Nc2ccc(Cl)cc2)CC1	1.34	1	0.32
CC(CN)OCn1cnc2c(N)ncnc21 (centres undefined)	0.4	4.03	4.83
CCCCCCCN1CCC(CC(=O)Nc2ccnc3ccc(OC)cc23)CC1	11.3	9.11	6.34
CN1CCCc2cc(NC(=O)c3cc(-c4ccc(Cl)cc4)cs3)ccc2C1	2.24	0.77	1.79
COc1ccc(NC(=O)c2cccc(Br)c2)cc1N1CCN(CCCCCCCN2CCN(c3cc(NC(=O)c4cccc(Br)c4)ccc3OC)CC2)CC1	3.47	2.27	0.78
CC(C)(C)c1ccc(CNC(=O)/C=C/c2ccc(-c3nc4cc(C(C)(C)C)ccc4[nH]3)cc2)cc1	2.35	3.4	4.02
CC1(C)NC(N)=NC(=N)N1OCCOc1ccc2ccccc2c1	0.95	-0.86	1.3
CCc1nc2nc(C)cc(Nc3ccc4c(c3)OCCO4)n2n1	2.89	4.78	-3.9
CC1CCN(Cc2c(O)ccc3c(CN4CCC(C)CC4)c(O)ccc23)CC1	4.79	6.78	6.37
CN(C)c1ccnc2ccc(NC(=O)Nc3ccnc4ccccc34)cc12	1.93	2.58	1.09
O=C(Nc1ccon1)c1cc(-c2cccnc2)nc2ccc(Cl)cc12	5.01	3.36	3.02
